# Laboratory results reported in PubChem BioAssay.
# Calls of active or inactive are those of the source.
# Assays:
# [1] = system: Plasmodium falciparum Sir2 (PF13_0152, Sir2A); test: Plasmodium falciparum Sir2A binding compounds – biochemical, small-molecule microarray, 635 nm fluorescence, primary screen (AID 1098); details: fluorescence 635 nm, higher = more signal;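 note: score merges spot fluorescence intensity with its signal-to-noise ratio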
# [2] = probe aDKK1 binding to arrayed compounds – biochemical, biotinylated probe, 635/667 nm fluorescence, primary screen (AID 1099); details: small-molecule microarray, higher = more signal;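 note: score merges 667nm spot fluorescence with signal to noise across triplicate slides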
# [3] = probe aCHRDL2 binding to arrayed compounds – biochemical, biotinylated probe, 635/667 nm fluorescence, primary screen (AID 1100); details: small-molecule microarray, higher = more signal
# [4] = change in splice reporter luminescence, either direction, cell-based, HEK293, spliceosome inhibition project, primary screen (AID 1101); details: HEK293 splicing luciferase reporter, 24 h, higher = more signal, called active from +8 up or from −8 down;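 note: HEK293 cells carrying a splicing-competent luciferase reporter gene; test concentration not given here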
# [5] = target: Fibroblast growth factor 10 (Homo sapiens) (UniProt O15520); test: compounds binding fibroblast growth factor 10 – biochemical, small-molecule microarray, 635 nm fluorescence, primary screen (AID 1102); details: FGF10 binding, fluorescence 635 nm, higher = more signal
# [6] = system: glycogen synthase kinase-3 (GSK3A per assay name; protocol says GSK3B); test: compounds binding glycogen synthase kinase-3 – biochemical, small-molecule microarray, 635 nm fluorescence, GSK3A, primary screen (AID 1103); details: fluorescence 635 nm, higher = more signal; note: the record names both GSK3A and GSK3B
# [7] = target: Epidermal growth factor receptor (Homo sapiens) (UniProt P00533); test: compounds binding epidermal growth factor receptor – biochemical, small-molecule microarray, 635 nm fluorescence, primary screen (AID 1104); details: EGFR binding, higher = more signal;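 note: score merges 667 nm emission intensity with spot signal to noise over triplicate slides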
# [8] = target: Follistatin-related protein 3 (Homo sapiens) (UniProt O95633); test: compounds binding follistatin-related protein 3 – biochemical, small-molecule microarray, 635 nm fluorescence, primary screen (AID 1105); details: FSTL3 binding, higher = more signal;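 note: score merges emission near 667 nm and signal to noise per printed spot across three slides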
# [9] = target: Dickkopf-related protein 1 (Homo sapiens) (UniProt O94907); test: small molecules binding DKK1 protein – biochemical, small-molecule microarray, 635 nm fluorescence scan, primary screen (AID 1106); details: higher = more signal;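 note: score merges emission near 667 nm with signal to noise over three replicate slides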
# [10] = system: Inhibin beta A chain (activin A); test: small molecules binding activin A – biochemical, small-molecule microarray, 635 nm fluorescence scan, primary screen (AID 1107); details: INHBA, higher = more signal;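 note: mouse activin A protein probed at 4.33 µg/mL on printed slides; score merges bound-protein fluorescence near 667 nm with spot signal-to-noise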
# [11] = system: Human papillomavirus type 1a protein E7 (residues 44-93); test: small molecules binding HPV E7 44-93 – biochemical, small-molecule microarray, residues 44-93, 635 nm fluorescence, primary screen (AID 1108); details: fluorescence 635 nm, higher = more signal;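 note: E7 fragment applied at 1 µg/mL in TBST for 1 h at 4 C; score combines spot fluorescence with its signal to noise ratio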
# [12] = hepatitis C replication reporter changes, two-sided – Huh7 cells, luciferase reporter, HCV replication inhibitor project, primary screen (AID 1109); details: Huh7 HCV replicon luciferase reporter, 48 h; higher = more signal;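 note: huh7 hepatoma cells harbouring a luciferase neomycin HCV replicon reporter; luciferase luminescence as measure of HCV replicon replication; test concentration not given here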
# [13] = target: Left-right determination factor 2 (Homo sapiens) (UniProt O00292); test: small molecules binding LEFTY2 protein – biochemical, small-molecule microarray, 635 nm fluorescence scan, primary screen (AID 1110); details: higher = more signal
# [14] = target: Calmodulin-1 (Homo sapiens) (UniProt P0DP23); test: small molecules binding calmodulin-1 with EGTA – biochemical, small-molecule microarray, Cy5-labelled CALM1, profiling panel (AID 1111); details: Cy5-CALM1 binding fluorescence, higher = more signal;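 note: labelled calmodulin applied in Tris saline Tween buffer holding calcium plus EGTA and DTT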
# [15] = target: Calmodulin-1 (Homo sapiens) (UniProt P0DP23); test: small molecules binding Ca-loaded calmodulin-1 – biochemical, small-molecule microarray, Cy5-labelled CALM1, plus calcium, artefact control for SMM control-protein annotation, profiling panel (AID 1112); details: Cy5-CALM1 binding fluorescence, higher = more signal;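 note: score merges spot fluorescence with signal to noise from triplicate slides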
# [16] = probe aWnt5a binding to arrayed compounds – biochemical, biotinylated probe, 635/667 nm fluorescence, primary screen (AID 1113); details: small-molecule microarray, higher = more signal;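 note: score merges 667 nm fluorescence intensity with signal-to-noise per printed feature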
# [17] = probe aShh binding to arrayed compounds – biochemical, biotinylated probe, 635/667 nm fluorescence, primary screen (AID 1114); details: small-molecule microarray, higher = more signal;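 note: probe is biotin-labelled aShh protein from a stem cell growth factor screen; measures binding of labelled protein to compounds printed on the slide; score merges feature fluorescence at 667 nm with signal-to-noise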
# [18] = probe aNog binding to arrayed compounds – biochemical, biotinylated probe, 635/667 nm fluorescence, primary screen (AID 1115); details: small-molecule microarray, higher = more signal;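 note: probe is biotinylated aNog protein used at 0.15 µg/mL for 1 h at 4 C; z-score combines 667 nm fluorescence of each spot with its signal to noise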
# [19] = target: Torsin-1A-interacting protein 1 (Homo sapiens) (UniProt Q5JTV8); test: compound microarray binding of lysate hLAP1 – cell lysate, small-molecule microarray, COS7 lysate, 635/667 nm fluorescence, primary screen (AID 1116); details: 635 nm fluorescence, higher = more signal
# [20] = target: Alpha-bungarotoxin (Bungarus multicinctus) (UniProt P60615); test: compounds binding labelled alpha-BTX control protein – biochemical, small-molecule microarray, Alexa647 label, 635/667 nm fluorescence, artefact control for SMM control protein annotation, profiling panel (AID 1117); details: alpha-BTX-A647 binding fluorescence, higher = more signal
# Sequence of Alpha-bungarotoxin (Bungarus multicinctus) (P60615 whole entry, looked up): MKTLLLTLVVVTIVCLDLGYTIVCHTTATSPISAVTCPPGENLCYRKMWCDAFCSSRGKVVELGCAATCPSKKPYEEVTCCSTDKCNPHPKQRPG
# Sequence of Left-right determination factor 2 (Homo sapiens) (O00292 whole entry, looked up): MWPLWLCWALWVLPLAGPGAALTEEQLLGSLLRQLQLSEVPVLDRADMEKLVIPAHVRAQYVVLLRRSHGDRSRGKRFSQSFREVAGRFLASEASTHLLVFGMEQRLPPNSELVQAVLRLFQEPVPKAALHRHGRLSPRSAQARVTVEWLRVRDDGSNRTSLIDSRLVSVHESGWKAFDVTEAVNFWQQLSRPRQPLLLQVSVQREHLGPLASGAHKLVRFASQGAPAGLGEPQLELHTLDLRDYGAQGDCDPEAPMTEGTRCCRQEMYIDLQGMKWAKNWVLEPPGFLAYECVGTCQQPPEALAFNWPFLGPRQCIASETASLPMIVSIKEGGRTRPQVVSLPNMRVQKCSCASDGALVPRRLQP
# Sequence of Fibroblast growth factor 10 (Homo sapiens) (O15520 whole entry, looked up): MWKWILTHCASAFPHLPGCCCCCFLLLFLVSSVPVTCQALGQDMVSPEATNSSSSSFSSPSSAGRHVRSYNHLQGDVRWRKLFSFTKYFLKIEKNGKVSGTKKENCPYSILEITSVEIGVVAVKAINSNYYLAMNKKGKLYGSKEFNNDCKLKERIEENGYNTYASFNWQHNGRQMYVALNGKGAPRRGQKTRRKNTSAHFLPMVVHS
# Sequence of Torsin-1A-interacting protein 1 (Homo sapiens) (Q5JTV8 whole entry, looked up): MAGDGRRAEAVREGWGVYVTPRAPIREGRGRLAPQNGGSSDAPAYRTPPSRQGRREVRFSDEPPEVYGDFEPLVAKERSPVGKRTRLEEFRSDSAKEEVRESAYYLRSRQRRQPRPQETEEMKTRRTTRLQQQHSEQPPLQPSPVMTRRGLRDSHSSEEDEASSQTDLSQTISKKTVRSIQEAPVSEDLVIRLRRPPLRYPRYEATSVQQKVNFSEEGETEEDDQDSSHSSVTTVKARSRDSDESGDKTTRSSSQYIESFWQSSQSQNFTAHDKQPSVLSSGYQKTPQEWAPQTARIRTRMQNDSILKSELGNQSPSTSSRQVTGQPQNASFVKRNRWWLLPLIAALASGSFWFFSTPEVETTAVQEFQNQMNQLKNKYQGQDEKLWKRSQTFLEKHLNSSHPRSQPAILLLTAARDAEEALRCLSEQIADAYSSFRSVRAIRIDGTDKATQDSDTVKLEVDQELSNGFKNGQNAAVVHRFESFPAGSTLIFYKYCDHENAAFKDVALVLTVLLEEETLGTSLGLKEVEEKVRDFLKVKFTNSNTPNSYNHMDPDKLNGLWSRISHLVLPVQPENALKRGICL
# Sequence of Follistatin-related protein 3 (Homo sapiens) (O95633 whole entry, looked up): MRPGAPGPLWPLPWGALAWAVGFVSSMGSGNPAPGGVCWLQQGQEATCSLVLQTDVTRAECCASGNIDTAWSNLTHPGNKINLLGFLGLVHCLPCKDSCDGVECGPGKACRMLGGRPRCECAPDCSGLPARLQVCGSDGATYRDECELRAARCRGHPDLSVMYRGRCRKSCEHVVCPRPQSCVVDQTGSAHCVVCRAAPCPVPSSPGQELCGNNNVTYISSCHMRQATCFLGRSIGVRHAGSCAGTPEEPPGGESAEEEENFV
# Sequence of Epidermal growth factor receptor (Homo sapiens) (P00533 whole entry, looked up): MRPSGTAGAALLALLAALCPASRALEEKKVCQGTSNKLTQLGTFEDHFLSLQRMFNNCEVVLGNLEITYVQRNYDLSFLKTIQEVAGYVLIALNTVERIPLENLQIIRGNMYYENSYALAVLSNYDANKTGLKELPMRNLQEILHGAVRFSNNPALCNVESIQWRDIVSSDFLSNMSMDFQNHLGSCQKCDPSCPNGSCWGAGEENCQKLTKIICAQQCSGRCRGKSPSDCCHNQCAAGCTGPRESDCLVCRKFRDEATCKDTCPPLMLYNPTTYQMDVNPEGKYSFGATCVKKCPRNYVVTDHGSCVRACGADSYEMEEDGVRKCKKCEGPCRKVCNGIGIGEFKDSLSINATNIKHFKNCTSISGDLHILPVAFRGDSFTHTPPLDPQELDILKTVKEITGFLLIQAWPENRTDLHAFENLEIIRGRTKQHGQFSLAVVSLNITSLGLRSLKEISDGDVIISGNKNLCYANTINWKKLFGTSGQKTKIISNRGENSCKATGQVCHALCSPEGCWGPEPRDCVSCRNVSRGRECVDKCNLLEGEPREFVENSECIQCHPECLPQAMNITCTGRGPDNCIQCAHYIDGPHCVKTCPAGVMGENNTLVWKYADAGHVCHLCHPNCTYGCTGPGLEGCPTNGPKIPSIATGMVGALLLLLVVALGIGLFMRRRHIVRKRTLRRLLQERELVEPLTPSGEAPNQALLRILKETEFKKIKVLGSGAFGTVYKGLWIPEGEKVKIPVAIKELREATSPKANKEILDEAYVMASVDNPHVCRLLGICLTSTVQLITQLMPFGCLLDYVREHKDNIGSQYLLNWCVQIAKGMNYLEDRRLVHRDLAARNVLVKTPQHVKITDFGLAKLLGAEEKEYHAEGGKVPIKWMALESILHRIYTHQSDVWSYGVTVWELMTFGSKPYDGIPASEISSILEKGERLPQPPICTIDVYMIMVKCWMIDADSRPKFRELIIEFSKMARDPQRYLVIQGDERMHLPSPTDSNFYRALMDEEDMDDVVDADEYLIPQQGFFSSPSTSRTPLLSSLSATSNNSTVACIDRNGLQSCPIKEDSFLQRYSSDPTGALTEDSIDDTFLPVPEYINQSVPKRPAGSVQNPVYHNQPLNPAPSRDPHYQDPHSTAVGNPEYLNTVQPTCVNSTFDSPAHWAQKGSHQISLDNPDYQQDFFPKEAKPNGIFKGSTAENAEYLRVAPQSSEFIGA
# Sequence of Dickkopf-related protein 1 (Homo sapiens) (O94907 whole entry, looked up): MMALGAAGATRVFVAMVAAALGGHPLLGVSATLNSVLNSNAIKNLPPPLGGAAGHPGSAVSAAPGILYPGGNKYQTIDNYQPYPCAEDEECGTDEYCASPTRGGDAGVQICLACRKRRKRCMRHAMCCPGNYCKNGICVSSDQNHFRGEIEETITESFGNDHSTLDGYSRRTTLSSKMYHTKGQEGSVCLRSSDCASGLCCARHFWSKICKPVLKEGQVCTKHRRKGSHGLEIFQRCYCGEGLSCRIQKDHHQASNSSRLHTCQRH
SMILES,composite z-score [1],composite z-score [2],composite z-score [3],z-score [4],composite z-score [5],composite z-score [6],composite z-score [7],composite z-score [8],composite z-score [9],composite z-score [10],composite z-score [11],z-score [12],composite z-score [13],composite z-score [14],composite z-score [15],composite z-score [16],composite z-score [17],composite z-score [18],composite z-score [19],composite z-score [20]
CC(=O)NCCCC[C@@H]1NC(=O)[C@@H]2C[C@H](C(=O)NCCCCCNC(=O)CS)[C@H](c3cccc(OCCO)c3)N2C1=O,1.16,-0.394,-0.155,-2.01 (inactive),0.0349,-0.0868,0.724,1.07,1.11,0.337,-0.0596,-0.652,0.837,-0.646,-0.754,-0.214,-0.0533,-0.0533,-0.443,-0.0629
COc1ccc(C(=O)Nc2ccc(CN3C(=O)[C@]4(O[C@H](CCO)[C@@H]([Si](C)(C)c5ccc(OC)cc5)[C@@H]4C)c4ccccc43)cc2)cc1,1.21,-0.122,0.326,-3.38 (inactive),0.708,0.762,0.231,1.02,0.241,1.3,1,-5.09,0.202,0.564,-0.314,0.026,0.014,-0.226,0.432,0.509
O=C1c2ccccc2[C@](Cc2ccccc2I)(C(=O)NCC(F)(F)F)[C@H](c2ccc(CO)cc2)N1Cc1ccccc1Cl,1.4,-0.0951,0.502,-0.504 (inactive),0.588,0.539,0.0527,0.923,-0.19,0.41,1.41,-0.798,-0.141,1.03,0.512,-0.0472,0.0632,-0.239,0.208,0.918
C=CCOC(=O)[C@H]1[C@@H]2C(=O)O[C@@H](c3ccccc3)[C@@H](c3ccccc3)N2[C@@H](c2ccc(OCCOC(=O)[C@@H]3C[C@@H]4C(=O)N[C@@H](CC(C)C)C(=O)N4[C@@H]3c3ccc(O)cc3)cc2)[C@]12C(=O)Nc1ccccc12,1.58,0.105,0.257,0.426 (inactive),1.26,1.3,0.671,1.3,0.675,-0.233,1.12,-1.47,0.701,2.5,0.137,0.0044,0.14,0.938,1.75,1.6
COc1cc(NN2C(C(O)c3ccco3)C=CC3C(=O)N(c4ccccc4)C(=O)C32)cc(OC)c1OC (stereo not given),1.69,0.157,0.485,0.523 (inactive),-0.0151,-0.0659,-0.395,0.373,-0.21,0.914,-0.271,-0.937,-0.198,-0.3,-0.657,-0.213,-0.29,0.133,1.05,0.425
C[N+](C)(C)CCCCNC(=O)[C@H]1C[C@H]2C(=O)N3CCC[C@H]3C(=O)N2[C@H]1c1cccc(OCCO)c1,0.501,0.0086,0.314,0.717 (inactive),0.489,-0.415,-0.142,1.14,1.32,1.08,-1.09,-0.884,0.766,-0.858,1.03,-0.0721,0.0141,0.0043,0.854,-0.912
CCOC(=O)C[C@H]1[C@H](OC(=O)c2cc3ccccc3oc2=O)[C@@H](NC(=O)c2ccccc2)c2cc(OCCCO)ccc2N1C(=O)c1ccc2ccccc2n1,0.485,-0.128,-0.446,0.0189 (inactive),0.72,0.228,0.536,1.11,0.425,0.344,0.55,-0.765,0.782,0.183,-0.505,-0.0758,-0.237,-0.242,0.79,0.137
C=CCOC(=O)[C@@H]1[C@H]2C(=O)O[C@H](c3ccccc3)[C@H](c3ccccc3)N2[C@H](c2ccc(OCCOC(=O)[C@H]3C[C@H]4C(=O)N5CCC[C@H]5C(=O)N4[C@H]3c3ccc(O)cc3)cc2)[C@@]12C(=O)Nc1ccc(I)cc12,1.62,0.158,0.0375,-1.27 (inactive),1.17,1.34,0.785,1.14,0.986,0.379,0.453,-1.5,0.928,1.02,-0.181,-0.203,0.285,-0.326,0.65,1.61
COCCOC(=O)N1C(=O)[C@@]2(c3cc(C#CCNC(N)=O)ccc31)[C@H](C(=O)Nc1nc3ccccc3s1)[C@H]1C(=O)O[C@H](c3ccccc3)[C@H](c3ccccc3)N1[C@@H]2c1ccc(OCCO)cc1,-0.112,0.92,0.795,-0.239 (inactive),1.11,0.755,0.373,0.963,1.15,0.542,1.26,-1.08,0.825,1.37,0.662,0.003,-0.382,-0.229,0.415,1.24
C=C(COC)/C(=C/C[C@@H](OC(C)=O)c1ccc(OCCO)cc1)c1cnc2ccccc2c1,1.14,-0.151,0.352,-0.949 (inactive),1.57,0.369,0.824,1.49,1.25,1.7,0.487,-1.19,0.989,0.263,-0.731,-0.0761,0.0557,-0.1,0.174,1.63
C=C(C)[C@@H]1CC=C(C(O)C2C=CC3C(=O)N(C)C(=O)C3N2Nc2ccccc2)CC1 (stereo not given in full),0.433,0.344,0.581,1.98 (inactive),1.03,1.03,0.928,1.42,1.11,1.43,1.35,-0.626,0.658,-0.27,-0.74,0.0004,-0.142,-0.144,0.296,0.429
